BAZ2B block – qHTS Assay for Inhibitors of BAZ2B | Bromodomain adjacent to zinc finger domain protein 2B (Homo sapiens), Q9UIF8 | AlphaScreen BAZ2B-H3K14Ac peptide displacement | Potency, µM (series often up to 114 µM), for the others: at the top dose activity change, negative = inhibition, actives largely listed as inhibitors | 4.4% of 360,000 active | AID 504333, 2011; note: % is set by controls: 0 for no effect and ±100 for the full control effect; nearly all actives have a fitted effect of over 60% in size
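Complex of BAZ2B and biotin-H3K14Ac (50 nM apiece) forms over 30 min at RT, then faces library compounds up to 110 uM for another 30 min; AlphaScreen beads added, 20 min dark incubation, luminescence read.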
JMJD2A Tudor inh – qHTS Assay for Inhibitors of JMJD2A-Tudor Domain; AlphaScreen JMJD2A-Tudor / H3K4me3 peptide binding; Potency, µM (series often up to 114 µM), without a hit: top-dose activity change, negative = inhibition, hits mostly inhibitors; 4.4% of 390,000 active; AID 504339, 2011; note: % is set by controls: 0 for no effect and ±100 for the full control effect; nearly all actives have a fitted effect of over 50% in size
Sfp inh – qHTS Assay for Inhibitors of Bacillus subtilis Sfp phosphopantetheinyl transferase (PPTase); 4'-phosphopantetheinyl transferase ffp (Bacillus subtilis), Q9F4F7; Potency, µM, inactives show largest response in the series, negative = inhibition, most hits filed as inhibitors; 3.5% of 310,000 active; AID 1490, 2009; Biochemical Sfp PPTase activity, qHTS;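 note: the enzyme is Sfp with the accession as filed and its product quenches rhodamine fluorescence; 0% = enzyme reaction without inhibitor and -100% = no enzyme wells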
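Fluorescence-quenching assay: 15 nM Sfp-PPTase preincubated 15 min at room temperature with compound, then 5 uM rhodamine-CoA and 12.5 uM BHQ-2-labelled YbbR peptide added. Fluorescence (ex 525/em 598 nm) read at start and after 30 min; difference gives rate.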
G9a inh – qHTS Assay for Inhibitors of Histone Lysine Methyltransferase G9a | Histone-lysine N-methyltransferase EHMT2 (Homo sapiens), Q96KQ7 | G9a H3K9 monomethylation, AlphaScreen, 2 h | Potency, µM (top dose mostly 102 µM), inactives show at the highest dose activity, negative = inhibition, most hits filed as inhibitors | 8.8% of 350,000 active | AID 504332, 2011; note: % is set by controls: 0 for no effect and ±100 for the full control effect; nearly all actives have a fitted effect of over 75% in size
Target sequence (Q96KQ7 913-1193 limits assumed): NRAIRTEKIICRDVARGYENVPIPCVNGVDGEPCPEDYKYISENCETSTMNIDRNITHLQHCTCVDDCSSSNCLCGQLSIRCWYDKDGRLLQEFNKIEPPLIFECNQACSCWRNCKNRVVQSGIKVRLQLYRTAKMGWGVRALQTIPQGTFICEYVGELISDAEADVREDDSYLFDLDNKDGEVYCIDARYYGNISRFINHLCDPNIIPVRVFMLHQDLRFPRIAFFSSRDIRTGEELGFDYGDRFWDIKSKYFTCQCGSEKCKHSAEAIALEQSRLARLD
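AlphaScreen detection with an anti-monomethyl H3K9 antibody quantified product after a 2 h room-temperature reaction containing 500 nM biotinylated H3K9 peptide, 20 µM SAM and 20 nM enzyme, which had been preincubated 15 min with compound.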
HP1b chromo inh – HTS for Inhibitors of HP1-beta Chromodomain Interactions with Methylated Histone Tails; Potency, µM (top dose mostly 114 µM), without a hit: at the top dose activity change, negative = inhibition, hits mostly inhibitors; AID 540317, 2011; AlphaScreen HP1-beta / biotin-H3K9me3 peptide binding; 0.56% of 390,000 active; Chromobox protein homolog 1 (Homo sapiens), P83916; note: nearly all actives have a fitted effect of over 70% in size
Target sequence (P83916 whole entry, looked up): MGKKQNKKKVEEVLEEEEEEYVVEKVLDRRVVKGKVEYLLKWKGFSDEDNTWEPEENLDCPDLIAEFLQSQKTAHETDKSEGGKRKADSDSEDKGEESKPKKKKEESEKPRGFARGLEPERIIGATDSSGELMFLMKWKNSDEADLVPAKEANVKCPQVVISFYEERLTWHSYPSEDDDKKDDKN
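AlphaScreen: HP1-beta (50 nM) preformed 30 min with biotin-H3(1-18)K9me3 peptide (50 nM) in PBS pH 7.4, 0.01% Tween-20. Compound added for 30 min at RT, then streptavidin donor/nickel chelate acceptor beads (10 ug/mL) for 30 min.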
Numbers without * were called inactive; ? = inconclusive; nt = no result shown; [ ] = remark or other dose. In the library only some 12% were active in any assay of this set; here they are far more common. Calls come from the whole dose curve; as a rule, active = well fitted curve in the direction sought with a large enough effect; inconclusive = small, poorly fitted or top-dose-only effect, or another doubt; inactive = no such curve, though single readings can be large; an effect the other way counts as inactive or inconclusive. Potency is the fitted concentration of half-maximal effect.

SMILES	BAZ2B block	JMJD2A Tudor inh	Sfp inh	G9a inh	HP1b chromo inh
Cc1cccc(OCCCCN2CCNCC2)c1	nt	-25%	nt	nt	-11%
Nc1nc(NC(=O)CCC(=O)O)nn1-c1ccccc1	50µM*	22µM*	7%	nt	19%
O=C(CN1CCN(c2ccc(F)cc2)CC1)c1cccs1	-24%	-28%	-8%	16µM*	14%
Cc1ccc(C)c(N(C(=O)c2snc(C(N)=O)c2N)C(C(=O)NCC2CCCO2)c2cccs2)c1 (centres undefined)	-13%	11µM*	2%	12%	19%
Cc1cc2c(cc(C(=O)OC(C)C(=O)NCc3ccc(F)cc3)n2C)o1 (centres undefined)	nt	-17%	nt	nt	13%[57 µM]
Nc1cccc2c(O)cc(S(=O)(=O)O)cc12	nt	10µM*	nt	nt	10µM*
O=C1N/C(=C\c2ccc(N3CCOCC3)c(F)c2)C(=O)N1Cc1ccccc1	4%[57.1 µM]	-2%	0%	21%	53%
N#Cc1c[nH]n2c(NC3CCCCC3)c(-c3cccc(Cl)c3)nc12	-10%	-3%	nt	-11%[59 µM]	32%
Cc1c(C(=O)OCCOc2ccccc2)[nH]c2c1C(=O)CC(c1ccc(C(C)(C)C)cc1)C2 (centres undefined)	-7%	-17%	nt	-3%[59 µM]	17%
Cc1ccc2nc(-c3ccc(O)cc3)c(Nc3ccc4c(c3)OCCO4)n2c1	-13%	-12%	13%	8.9µM*	42%
COc1ccc(OC)c(NC(=O)C2CCN(S(=O)(=O)c3ccc4c(c3)OCCO4)CC2)c1	0%	-22%	nt	50µM*	11%
COc1ccc(CCNC(=O)CCCn2c(=O)c3ccccc3n(CC(=O)Nc3cccc(C)c3)c2=O)cc1OC	0%	-19%	nt	-3%[59 µM]	22%
CCC(=O)CC(NC(=O)OC)c1ccc(F)cc1 (centres undefined)	nt	nt	22%	nt	nt
CCc1ccc(C2CC(=O)c3c([nH]c(C(=O)OC4CCC(C)CC4)c3C)C2)cc1 (centres undefined)	1%	0%	nt	3%[59 µM]	35%
COc1ccc(S(=O)(=O)NCCSCc2ccc(Cl)cc2)cc1NC(C)=O	-15%	-19%	nt	?	26%
Cc1ccccc1C(=O)NCC(=O)NNC(=S)NC(=O)c1ccccc1C	-2%	?	-18%	10µM*	40%
CCOC(=O)N1CCN(C(=O)CCn2c(=S)[nH]c3ccccc3c2=O)CC1	-5%	-12%	3%	?	30%
O=C(Nc1nnc(SCC(=O)N2CCOCC2)s1)C1CC(=O)N(c2ccccc2)C1 (centres undefined)	-8%	-5%	10%	26%[59 µM]	45%
CN1CC(=O)N(CC(=O)Nc2ccc(N(C)C)cc2)c2ccccc2C1=O	50µM*	-27%	?	14µM*	18%
Cc1cccc(N=C2NN=C(c3ccc4c(c3)OCCO4)CS2)c1	-39%	-21%	-25%	19%[12.7 µM]	-22%
COc1ccccc1OCC(=O)Nc1c(C(=O)c2ccc(F)cc2)oc2ccccc12	-1%	-5%	nt	-3%[59 µM]	17%
CCOC(=O)Cc1nnc(NC(=O)C(CC)Sc2nc(C)cc(=O)[nH]2)s1 (centres undefined)	3%	?	2%	71µM*	-18%
COc1cccc(C2CC(=O)Nc3c2c(=O)[nH]c2ncnn32)c1OC (centres undefined)	-2%	-9%	nt	?	15%
Cc1nc2nc(NC(=O)c3ccc(F)cc3)[nH]n2c(=O)c1Cc1ccccc1	-9%	-32%	nt	-42%[59 µM]	21%

From PubChem
